PubChem BioAssay (Tox21)
Inconclusive results are not listed. A number with no mark means an inactive call. Active and inactive are the calls of the source. Calls come from the whole dose curve; as a rule, active = well fitted cell-killing curve with a large enough effect in the repeat runs; inconclusive = weak or mixed curves, or effect the other way; inactive = flat fitted curve, though single readings scatter.

Experiment: qHTS assay to identify small molecule antagonists of the constitutive androstane receptor (CAR) signaling pathway - cell viability counter screen (AID 1224837); note: nearly all actives have a fitted effect of over 45% in size
Conditions: HepG2-CYP2B6-hCAR viability, CellTiter-Fluor, 23 h, co-treated with 50 nM CITCO; series mostly up to 92.4 µM; activity change, negative = cytotoxicity: at the top concentration
Source text: National Center for Advancing Translational Sciences [NCATS]
NIH Chemical Genomics Center [NCGC]
U.S. Environmental Protection Agency [EPA]
National Institutes of Environmental Health Sciences [NIEHS]
National Toxicology Program [NTP]
U.S. Food and Drug Administration [FDA]
The constitutive androstane receptor (CAR) is a nuclear receptor which regulates multiple drug metabolizing enzymes (DMEs) and transporters. Activating CAR will generally increase the transcription and subsequent translation of CYP2B6 and CYP3A4. These two DMEs represent about 50% of the drug metabolizing potential in the body. When CAR is deactivated, the metabolizing potential in the body will decrease, subsequently increasing the toxicity in the body or lowering the therapeutic potential of a pro-drug. Recently, there have also been studies performed indicating CARs role in energy metabolism and cancer therapy. Therefore, inhibiting CARs activity could have a potential effect on diabetes and cancer. Identifying environmental toxins and compounds which modulate CAR, through the use of the Tox21 10K compound collection, will be an important step in determining the toxicity and potential therapeutic effects these factors will have on the human body. To differentiate true CAR antagonists from cytotoxic substances, the assay is multiplexed with a cell viability assay.
Tox21 Assay Protocol Summary:
A double-stable (hCAR and CYP2B6-2.2kb) transfected cell line, derived from human hepatoma (HepG2) cells, was utilized for the duration of the quantitative high-throughput screens. The HepG2-CYP2B6-hCAR cells were dispensed at 2500 cells/4 uL/well in 1536-well white solid bottom plates using a Multidrop Combi. After the assay plates were incubated at 37 C/5% CO2 for 4 hrs, 23 nL of compounds at 15 concentrations (from 5-48 columns) or positive control (from 1 to 4 columns) were transferred to the assay plates using a Pintool station. One uL of CITCO (final concentration = 50 nM) was added, using a Flying Reagent Dispenser, inside each well. After a 23 hr incubation period at 37 C/5% CO2, 1 uL of CellTiter-Fluor reagent was added into each well of the assay plates using a Flying Reagent Dispenser. The fluorescence intensity in the plates was then measured using a ViewLux plate reader.
% is set by controls: 0 for no effect and ±100 for the full control effect; potency is the fitted concentration of half-maximal effect.

Question: With COC1=CC(=O)O[C@@H](CCc2ccccc2)C1 as the compound, how does the “activity change, negative = cytotoxicity” value read?
Answer: Its value is 5.5%.

Question: With Cl/C=C\C[N+]12CN3CN(CN(C3)C1)C2 as the compound, how does the “activity change, negative = cytotoxicity” value read?
Answer: The value was -13.9%.

Question: Which “activity change, negative = cytotoxicity” value does the source give for Clc1cccc2ccccc12 here?
Answer: Its value is 5.86%.

Question: Which “activity change, negative = cytotoxicity” value does the source give for CCC(Cl)CCl (stereo not given) here?
Answer: Its value is -0.201%.

Question: With O=C(NC(=O)c1c(F)cccc1F)Nc1cc(Cl)c(Oc2ncc(C(F)(F)F)cc2Cl)c(Cl)c1 as the compound, how does the “activity change, negative = cytotoxicity” value read?
Answer: Its value is 0.224%.

Question: Which “activity change, negative = cytotoxicity” value does the source give for CCCN(CCCl)c1c([N+](=O)[O-])cc(C(F)(F)F)cc1[N+](=O)[O-] here?
Answer: The value was -1.99%.

Question: Which “activity change, negative = cytotoxicity” value does the source give for C=CC(=O)OCC(C)C here?
Answer: The value was 3.02%.

Question: Which “activity change, negative = cytotoxicity” value does the source give for COc1ccc(-c2ccccc2)cc1NNC(=O)OC(C)C here?
Answer: Its value is -19.8%.

Question: For CCO[C@H]1O[C@@H]2OC3(C)CC[C@H]4[C@H](C)CC[C@@H]([C@H]1C)[C@@]24OO3, which “activity change, negative = cytotoxicity” value is on record?
Answer: The value was -1.76% [at 42.5 µM].

Question: Which “activity change, negative = cytotoxicity” value does the source give for O=C(C(Cl)(Cl)Cl)C(Cl)(Cl)Cl here?
Answer: Its value is 1.68%.

Question: Which “activity change, negative = cytotoxicity” value does the source give for CCOC(=O)CBr here?
Answer: Its value is 2.05%.

Question: With COc1cc(CC(C)N)cc2c1OCO2 (stereo not given) as the compound, how does the “activity change, negative = cytotoxicity” value read?
Answer: The value was -0.664%.

Question: Which “activity change, negative = cytotoxicity” value does the source give for CCOP(=S)(OCC)SCSCC here?
Answer: The value was -1.86%.

Question: For O=C(NCc1cccnc1)Nc1ccc([N+](=O)[O-])cc1, which “activity change, negative = cytotoxicity” value is on record?
Answer: Its value is -4.13%.

Question: For CC(C)(OO)c1ccccc1, which “activity change, negative = cytotoxicity” value is on record?
Answer: Its value is 1.56%.

Question: For COc1nn(CSP(=S)(OC)OC)c(=O)s1, which “activity change, negative = cytotoxicity” value is on record?
Answer: Its value is 3.28%.

Question: For O=C(CBr)Nc1ccc(Cl)cc1C(=O)c1ccccc1F, which “activity change, negative = cytotoxicity” value is on record?
Answer: Its value is 4.54% [at 42.5 µM].

Question: Which “activity change, negative = cytotoxicity” value does the source give for COP(=O)(OC)O/C(=C/Cl)c1cc(Cl)c(Cl)cc1Cl here?
Answer: The value was -6.58%.

Question: For Brc1ccc(Oc2ccccc2)cc1, which Potency is on record?
Answer: The Potency was “inactive”.

Question: Which Potency does the source give for O=[Se]=O here?
Answer: The Potency was 21.5 µM (active).

Question: For O=C(O)C1(c2ccc3c(c2)OC[C@H](Cc2ccc(-c4ccccc4)cc2)[C@H]3O)CCCC1, which “activity change, negative = cytotoxicity” value is on record?
Answer: The value was 1.36%.

Question: For CCOP(=S)(OCC)Oc1cc(Cl)c(Br)cc1Cl, which “activity change, negative = cytotoxicity” value is on record?
Answer: The value was 0.345%.

Question: For CN(C)c1ccc(N(C)C)cc1, which “activity change, negative = cytotoxicity” value is on record?
Answer: The value was 2.53%.

Question: With C=C(C#N)CCC#N as the compound, how does the “activity change, negative = cytotoxicity” value read?
Answer: Its value is -1.53%.

Question: Which “activity change, negative = cytotoxicity” value does the source give for II here?
Answer: Its value is -3.43%.

Question: With O=S(=O)(O)C(F)(F)C(F)(F)C(F)(F)C(F)(F)F as the compound, how does the “activity change, negative = cytotoxicity” value read?
Answer: Its value is 7%.

Question: Which “activity change, negative = cytotoxicity” value does the source give for Cc1ccccc1CCl here?
Answer: Its value is 1.32%.

Question: For CC(=O)CCC(C)=O, which “activity change, negative = cytotoxicity” value is on record?
Answer: Its value is 0.21%.

Question: With CCCCCCCCCCOC(=O)c1ccccc1C(=O)OCCCCCCCCCC as the compound, how does the “activity change, negative = cytotoxicity” value read?
Answer: The value was 1.32%.

Question: With O=C1C(Cl)C(CCl)CN1c1cccc(C(F)(F)F)c1 (stereo not given) as the compound, how does the “activity change, negative = cytotoxicity” value read?
Answer: Its value is 0.313%.

Question: For O=C1NCN(c2ccccc2)C12CCN(CCCOc1ccc(F)cc1)CC2, which Potency is on record?
Answer: The Potency was 3.35 µM (active).

Question: With CCOc1nc(F)cc2nc(S(=O)(=O)Nc3c(Cl)cccc3Cl)nn12 as the compound, how does the “activity change, negative = cytotoxicity” value read?
Answer: The value was -0.009%.

Question: For c1ccoc1, which “activity change, negative = cytotoxicity” value is on record?
Answer: The value was -8.16%.

Question: For O=[N+]([O-])c1ccccc1CCl, which “activity change, negative = cytotoxicity” value is on record?
Answer: Its value is 11.9%.

Question: Which “activity change, negative = cytotoxicity” value does the source give for NNC(=O)c1cccnc1 here?
Answer: The value was 0.955%.

Question: With CCN(C)N=O as the compound, how does the “activity change, negative = cytotoxicity” value read?
Answer: The value was -1.68%.

Question: For CN1C(=O)NC(=O)C(C)(C2=CCCCC2)C1=O (stereo not given), which “activity change, negative = cytotoxicity” value is on record?
Answer: The value was 0.826% [at 42.5 µM].

Question: With CC(Cl)C(C)Cl (stereo not given) as the compound, how does the “activity change, negative = cytotoxicity” value read?
Answer: Its value is 3.21%.

Question: Which Potency does the source give for CCOP(=O)(OCC)Oc1ccc([N+](=O)[O-])cc1 here?
Answer: Its Potency is “inactive”.

Question: With O=C(O)COc1ccc(Cl)cc1 as the compound, how does the “activity change, negative = cytotoxicity” value read?
Answer: The value was 5.22%.
